# Results reported in PubChem BioAssay.
# Values joined by “and” are separate entries in the source; they are usually repeats but may differ in a detail not shown here. Equal entries are not always repeated. Active and inactive are the calls of the source.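 How the source made its calls, unless noted: active means z-score of at least 1.8 in each of two replicates, scored against plate mean and spread of sample wells; inactive means the rest.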
# How the values were obtained:
# [1] = Wnt pathway potentiators raising nuclear beta-catenin – imaging, WNT3A-conditioned medium, mouse C2C12, NPC library, primary screen (AID 1117326; in the data active means nuclear beta-catenin stimulation mostly above about 4.2%, no sharp cut-off; inactive means mostly below about 10%); details: stronger effect = higher value
# [2] = stimulators of insulin release from INS-1E, primary screen, cell-based, 5 mM glucose, NPC library (AID 1117329;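 active means compound raises insulin release from rat beta cells at 5 mM glucose, no numeric limit stated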); details: rat INS-1E insulin secretion, at 10 µM, stronger effect = higher value
# [3] = growth inhibition of GSK3B-pretreated HCT116 cells – cell-based, CellTiter-Glo, 0.2 to 20 µM (AID 1117336;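 active means compounds lowering colon cancer cell viability after pretreatment blocking the GSK3B kinase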); details: HCT116 viability after GSK3B inhibitor, at 20 µM, stronger effect = higher value
# [4] = inhibition of endothelial tube formation, primary screen, imaging, VEGF stimulated, CD31 staining, tube area, NPC library (AID 1117340;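 active means compound that reduces growth-factor-driven endothelial tube area in a mixed cell culture, no cutoff stated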); details: VEGF-stimulated ADSC/ECFC co-culture, at 10 µM, stronger effect = higher value
# [5] = GLP1 release stimulators, primary, NCI-H716, NPC library (AID 1117341;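 active means compound raises GLP1 secretion from the human gut endocrine cells, with no numeric limit stated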); details: NCI-H716 cells, at 10 µM, stronger effect = higher value
# [6] = HCT116 colon cancer cell growth inhibition, primary screen, CellTiter-Glo luminescence, NPC library (AID 1117342;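 active means compounds that lower survival of HCT116 colon cancer cells in the luminescence readout, no numeric limit stated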); details: at 20 µM (top of the series)
# [7] = reduced SW480 viability measured with CellTiter-Glo, NPC library, primary (AID 1117343;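 active means compounds that lower viability of the colon cancer cells in the luminescence readout, with no numeric limit stated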); details: CellTiter-Glo luminescence; at 20 µM (top of the series)
# [8] = NPC library primary testing for decreased DLD-1 cell viability via CellTiter-Glo (AID 1117346;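 active means compounds that lower survival of DLD-1 colon cancer cells in the luminescence readout, no cutoff given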); details: DLD-1 viability, CellTiter-Glo luminescence; at 20 µM (top of the series)
# [9] = EMT-state selective cytotoxicity in co-culture – imaging, PC-3E GFP, TEM4-18 mCherry, primary screen (AID 1345086;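 active means compounds killing one labelled cell type while sparing the other, by normalised counts and ratio limits, not self-fluorescent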;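 on all read-outs here: cells exposed to compound for 72 h before imaging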;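 on red/green cell ratio (normalised): normalised mesenchymal count divided by normalised epithelial count so high means epithelial killing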); details: PC-3E GFP / TEM4-18 mCherry co-culture, imaging cell counts, at 1 µM; for red/green cell ratio (normalised): actives lie on both sides
# [10] = MELAS cybrid and Rieske KO viability enhancers – cell-based, MELAS cybrids, Rieske KO mouse fibroblasts, CellTiter-Glo, primary screen (AID 1508586;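 active means mean z-score across replicates of 1.96 or higher in either the MELAS or the Rieske mutant cell line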;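 further: z relative to plate mean and SD of compound and empty wells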); details: low glucose
# [11] = molecular target: NAD(+) hydrolase SARM1 (Homo sapiens) (UniProt Q6SZW1); assay: blocking NAD cleavage by SARM1 SAM-TIR – cell lysate, NAD-Glo luminescence (AID 1508614;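 active means compound whose remaining NAD level is above about 45 nM, limit read from the data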); details: SAM-TIR HEK293T lysate NADase, at 1 µM, stronger effect = higher value
# Sequence of NAD(+) hydrolase SARM1 (Homo sapiens) (Q6SZW1 whole entry, looked up): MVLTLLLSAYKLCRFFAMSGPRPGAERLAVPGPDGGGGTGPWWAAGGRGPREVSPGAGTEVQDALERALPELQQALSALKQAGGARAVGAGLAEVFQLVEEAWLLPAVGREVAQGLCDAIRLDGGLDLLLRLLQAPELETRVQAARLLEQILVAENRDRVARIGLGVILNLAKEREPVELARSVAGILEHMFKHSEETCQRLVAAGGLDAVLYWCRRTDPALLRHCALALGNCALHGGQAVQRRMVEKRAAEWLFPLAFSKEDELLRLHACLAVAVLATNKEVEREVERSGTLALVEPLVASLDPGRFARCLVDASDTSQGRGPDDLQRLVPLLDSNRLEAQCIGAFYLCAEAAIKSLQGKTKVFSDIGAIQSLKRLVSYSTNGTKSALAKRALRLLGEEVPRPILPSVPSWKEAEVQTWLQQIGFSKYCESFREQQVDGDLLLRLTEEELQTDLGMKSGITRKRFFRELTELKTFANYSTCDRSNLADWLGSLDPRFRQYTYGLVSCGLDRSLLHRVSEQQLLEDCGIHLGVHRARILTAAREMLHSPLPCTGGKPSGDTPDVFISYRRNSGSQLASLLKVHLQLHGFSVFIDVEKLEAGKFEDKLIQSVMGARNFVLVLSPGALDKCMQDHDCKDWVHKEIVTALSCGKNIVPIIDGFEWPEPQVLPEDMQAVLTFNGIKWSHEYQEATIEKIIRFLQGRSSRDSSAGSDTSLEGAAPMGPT
# [12] = galactose survival enhancers in mitochondrial complex I cybrids – cell-based, galactose medium, ATP luminescence, primary screen (AID 1645843); details: complex I mutant cybrid cells, 72 h, stronger effect = higher value;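 further: positive z means more ATP and so rescue of galactose-driven cybrid death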
# [13] = P. berghei load reduction in hepatocytes – cell-based, HepG2, luciferase luminescence, HepG2 viability, primary screen (AID 624349; in the data active means parasite load remaining mostly below about 12%, no sharp cut-off; inactive means mostly above about 10%;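 further: 100% = mean of DMSO negative control wells on the same plate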); details: P. berghei liver stage in HepG2, luciferase luminescence, concentration not given here; parasite load remaining: stronger effect = lower value; viability: measured here: HepG2 viability without parasites
# [14] = molecular target: Mitogen-activated protein kinase 7 (Homo sapiens) (UniProt Q13164); assay: Gal4-ERK5 driven luciferase induction – cell-based, HTS, primary screen (AID 1508626;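 active means luciferase signal above three times the same-plate solvent-only control wells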;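 further: luciferase driven by Gal4-ERK5 fusion binding five Gal4 sites before minimal TATA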); details: HeLa Gal4-ERK5 transactivation, 18 h, at 5 µM, stronger effect = higher value
# Sequence of Mitogen-activated protein kinase 7 (Homo sapiens) (Q13164 whole entry, looked up, the tested form may be a part): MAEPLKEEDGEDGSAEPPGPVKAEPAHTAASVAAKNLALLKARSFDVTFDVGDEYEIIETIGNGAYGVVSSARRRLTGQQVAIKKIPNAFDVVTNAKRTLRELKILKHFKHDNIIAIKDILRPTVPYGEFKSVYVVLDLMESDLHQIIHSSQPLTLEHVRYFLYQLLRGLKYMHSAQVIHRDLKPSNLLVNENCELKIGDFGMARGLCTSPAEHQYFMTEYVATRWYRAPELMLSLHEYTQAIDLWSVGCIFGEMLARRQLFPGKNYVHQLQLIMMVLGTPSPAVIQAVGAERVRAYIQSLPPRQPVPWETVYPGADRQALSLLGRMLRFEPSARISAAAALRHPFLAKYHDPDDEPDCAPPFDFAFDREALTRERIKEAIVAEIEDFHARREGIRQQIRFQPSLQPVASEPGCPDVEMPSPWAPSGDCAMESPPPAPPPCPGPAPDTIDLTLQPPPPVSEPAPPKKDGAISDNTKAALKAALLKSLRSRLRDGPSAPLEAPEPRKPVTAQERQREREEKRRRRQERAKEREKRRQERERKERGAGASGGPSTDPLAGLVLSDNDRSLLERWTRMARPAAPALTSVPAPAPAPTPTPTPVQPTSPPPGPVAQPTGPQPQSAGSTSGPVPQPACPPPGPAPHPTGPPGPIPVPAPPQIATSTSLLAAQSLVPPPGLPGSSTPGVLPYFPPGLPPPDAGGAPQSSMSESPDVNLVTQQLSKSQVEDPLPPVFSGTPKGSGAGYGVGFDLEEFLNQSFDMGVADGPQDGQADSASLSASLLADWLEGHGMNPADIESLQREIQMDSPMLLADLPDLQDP
# [15] = viability loss with induced miR-34 in A549 – imaging, A549 dox-inducible miR-34, nuclei and caspase counts, primary screen (AID 1347080;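 active means compounds whose cell count with miR-34 switched on is under 0.7 times the count with it off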); details: A549 miR-34 inducible, Hoechst nuclei count, 48 h
# [16] = tested on: Aerobactin synthetase IucA (Klebsiella pneumoniae hvKP1); assay: IucA enzyme inhibition, primary screen, biochemical, Spectrum library (AID 1346200; call rule not given here;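 further: 100% = wells without compound and 0% = wells lacking enzyme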); details: malachite green pyrophosphate, A620, at 8 µM, stronger effect = lower value
# [17] = yeast 75Q aggregation reduction – 75Q-TubU reporter (AID 1593); details: Yeast 75Q polyglutamine aggregation reporter
# [18] = blockers of cytochrome c efflux from mitochondria – biochemical, purified mitochondria (AID 1603); details: stronger effect = lower value;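 further: mouse liver mitochondria challenged with calcium chloride; signal normalized to the plate average as 100%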
# [19] = polyglutamine aggregate formation blockers (AID 1604); details: polyglutamine-induced protein aggregation inhibition assay; stronger effect = higher value; tested at 2.5 µM
# [20] = measured here: epithelial PC-3E GFP cell survival
# [21] = measured here: mesenchymal TEM4-18 mCherry cell survival
# [22] = MELAS cybrid survival, CellTiter-Glo 48 h, stronger effect = higher value
# [23] = Rieske KO mouse fibroblast survival, CellTiter-Glo 72 h
# [24] = measured here: relative caspase fold change +Dox/-Dox
# [25] = measured here: total cells with miR-34 induction, stronger effect = lower value
# [26] = measured here: total cells without miR-34 induction
smiles,measurement,setting,value
CC[C@@H](CO)NC(=O)[C@@H]1C=C2c3cccc4c3c(cn4C)C[C@H]2N(C)C1,nuclear beta-catenin stimulation,[1]; at 10 µM,3.3% (inactive)
same,nuclear beta-catenin stimulation,"[1]; stimulation, at 2 µM",1.1%
same,insulin secretion stimulation,[2],2.6% (inactive)
same,viability decrease,[3],1% (inactive)
same,tube area decrease,[4],-1.8% (inactive)
same,GLP1 secretion stimulation,[5],0.1% (inactive)
same,inhibition of viability,[6],9.4% (inactive)
same,viability decrease (inhibition),[7],16% (inactive)
same,viability decrease (inhibition),[8],5.6% (inactive)
same,red/green cell ratio (normalised),[9],0.99 (inactive)
same,normalised cell number,[9]; [20],0.96
same,normalised cell number,[9]; [21],0.95
same,z-score,[10]; [22],-0.563 (inactive)
same,z-score,[10]; [23],-1.27
same,remaining NAD,[11],10 nM (inactive)
same,z-score,[12],0.19 (inactive) and -0.69 (inactive) and -0.15 (inactive)
C=C1C[C@@H]2[C@H](CC[C@]3(C)C(=O)CC[C@@H]23)[C@@]2(C)C=CC(=O)C=C12,parasite load remaining,[13],41% (inactive)
same,viability,[13],86.7%
same,nuclear beta-catenin stimulation,[1]; at 10 µM,2.3% (inactive)
same,nuclear beta-catenin stimulation,"[1]; stimulation, at 2 µM",-0.3%
same,insulin secretion stimulation,[2],12.9% (inactive)
same,viability decrease,[3],2.6% (inactive)
same,tube area decrease,[4],6.3% (inactive)
same,GLP1 secretion stimulation,[5],8.3% (inactive)
same,inhibition of viability,[6],-12.1% (inactive)
same,viability decrease (inhibition),[7],24.7% (inactive)
same,viability decrease (inhibition),[8],-20.4% (inactive)
same,z-score,[10]; [22],0.961 (inactive)
same,z-score,[10]; [23],0.0493
same,remaining NAD,[11],10 nM (inactive)
same,luciferase signal,[14],60 AU (inactive)
NP(N)(=O)NC(=O)c1ccc(F)cc1,nuclear beta-catenin stimulation,[1]; at 10 µM,0.1% (inactive)
same,nuclear beta-catenin stimulation,"[1]; stimulation, at 2 µM",0.9%
same,insulin secretion stimulation,[2],-0.7% (inactive)
same,viability decrease,[3],-1.25% (inactive)
same,tube area decrease,[4],-20.9% (inactive)
same,GLP1 secretion stimulation,[5],1.1% (inactive)
same,inhibition of viability,[6],-0.3% (inactive)
same,viability decrease (inhibition),[7],31.5% (inactive)
same,viability decrease (inhibition),[8],6.6% (inactive)
same,red/green cell ratio (normalised),[9],0.99 (inactive)
same,normalised cell number,[9]; [20],0.92
same,normalised cell number,[9]; [21],0.91
same,fold change,[15]; stronger effect = lower value,0.935 (inactive) and 0.913 (inactive)
same,fold change,[15]; [24],0.958 and 0.851
same,cell count,[15]; [25],8980 and 8200
same,cell count,[15]; [26],9600 and 8990
same,remaining NAD,[11],10 nM (inactive)
same,z-score,[12],-0.31 (inactive)
c1ccc2c(c1)OCC(C1=NCCN1)O2 (centres undefined),parasite load remaining,[13],48.2% (inactive) and 42.6% (inactive)
same,viability,[13],92.9% and 100%
same,nuclear beta-catenin stimulation,[1]; at 10 µM,5.9% (inactive)
same,nuclear beta-catenin stimulation,"[1]; stimulation, at 2 µM",-1.4%
same,insulin secretion stimulation,[2],2.3% (inactive)
same,viability decrease,[3],14.1% (inactive)
same,tube area decrease,[4],-4.8% (inactive)
same,GLP1 secretion stimulation,[5],0.1% (inactive)
same,inhibition of viability,[6],17.5% (inactive)
same,viability decrease (inhibition),[7],33.2% (inactive)
same,viability decrease (inhibition),[8],-3.9% (inactive)
same,red/green cell ratio (normalised),[9],0.85 (inactive)
same,normalised cell number,[9]; [20],1.22
same,normalised cell number,[9]; [21],1.03
same,z-score,[10]; [22],0.698 (inactive) and 0.759 (inactive)
same,z-score,[10]; [23],-0.433 and -0.198
same,remaining NAD,[11],10 nM (inactive)
same,z-score,[12],-1 (inactive) and -0.91 (inactive) and -1.57 (inactive)
Nc1ccc([As](=O)(O)O)cc1,parasite load remaining,[13],57.3% (inactive)
same,viability,[13],124%
same,nuclear beta-catenin stimulation,[1]; at 10 µM,1.1% (inactive)
same,nuclear beta-catenin stimulation,"[1]; stimulation, at 2 µM",0.8%
same,insulin secretion stimulation,[2],-1.7% (inactive)
same,viability decrease,[3],-4.2% (inactive)
same,tube area decrease,[4],-12.5% (inactive)
same,GLP1 secretion stimulation,[5],0.9% (inactive)
same,inhibition of viability,[6],26% (inactive)
same,viability decrease (inhibition),[7],2.1% (inactive)
same,viability decrease (inhibition),[8],-7.6% (inactive)
same,red/green cell ratio (normalised),[9],0.96 (inactive)
same,normalised cell number,[9]; [20],1.12
same,normalised cell number,[9]; [21],1.07
same,activity remaining,[16],117% (inactive)
same,fold change,[15]; stronger effect = lower value,0.904 (inactive)
same,fold change,[15]; [24],4.85
same,cell count,[15]; [25],12200
same,cell count,[15]; [26],13500
same,remaining NAD,[11],10 nM (inactive)
same,luciferase signal,[14],48 AU (inactive)
N#Cc1nn(-c2c(Cl)cc(C(F)(F)F)cc2Cl)c(N)c1S(=O)C(F)(F)F (centres undefined),parasite load remaining,[13],148% (inactive) and 35.4% (inactive)
same,viability,[13],82.8% and 121%
same,nuclear beta-catenin stimulation,[1]; at 10 µM,6.4% (inactive)
same,nuclear beta-catenin stimulation,"[1]; stimulation, at 2 µM",2.1%
same,insulin secretion stimulation,[2],0.5% (inactive)
same,viability decrease,[3],-53.1% (inactive)
same,tube area decrease,[4],9.4% (inactive)
same,GLP1 secretion stimulation,[5],-1.4% (inactive)
same,inhibition of viability,[6],17.3% (inactive)
same,viability decrease (inhibition),[7],42.7% (inactive)
same,viability decrease (inhibition),[8],6.4% (inactive)
same,red/green cell ratio (normalised),[9],0.9 (inactive)
same,normalised cell number,[9]; [20],1
same,normalised cell number,[9]; [21],0.9
same,activity remaining,[16],115% (inactive)
same,fold change,[15]; stronger effect = lower value,0.962 (inactive) and 0.928 (inactive)
same,fold change,[15]; [24],1.07 and 3.63
same,cell count,[15]; [25],4080 and 11800
same,cell count,[15]; [26],4240 and 12700
same,remaining NAD,[11],10 nM (inactive)
same,luciferase signal,[14],40 AU (inactive)
C#CCN(C)[C@H](C)Cc1ccccc1,nuclear beta-catenin stimulation,[1]; at 10 µM,-2% (inactive)
same,nuclear beta-catenin stimulation,"[1]; stimulation, at 2 µM",0.7%
same,insulin secretion stimulation,[2],1.2% (inactive)
same,viability decrease,[3],1.9% (inactive)
same,tube area decrease,[4],-3.8% (inactive)
same,GLP1 secretion stimulation,[5],1.9% (inactive)
same,inhibition of viability,[6],6.37% (inactive)
same,viability decrease (inhibition),[7],10.9% (inactive)
same,viability decrease (inhibition),[8],8.8% (inactive)
same,z-score,[10]; [22],-1.17 (inactive) and -0.00892 (inactive)
same,z-score,[10]; [23],-0.0749 and -0.112
same,remaining NAD,[11],10 nM (inactive)
same,z-score,[12],1.24 (inactive) and 0.63 (inactive)
COc1ccc(C(=O)N2CCCC2=O)cc1,score,[17],0.89
same,cytochrome c release ratio,[18],0.98
same,inhibition of aggregation,[19],60.5%
same,parasite load remaining,[13],27.9% (inactive) and 46.2% (inactive)
same,viability,[13],90.5% and 108%
same,nuclear beta-catenin stimulation,[1]; at 10 µM,0.6% (inactive)
same,nuclear beta-catenin stimulation,"[1]; stimulation, at 2 µM",1.5%
same,insulin secretion stimulation,[2],-0.2% (inactive)
same,viability decrease,[3],-7.2% (inactive)
same,tube area decrease,[4],-6.9% (inactive)
same,GLP1 secretion stimulation,[5],-1% (inactive)
same,inhibition of viability,[6],-1% (inactive)
same,viability decrease (inhibition),[7],8.2% (inactive)
same,viability decrease (inhibition),[8],2.2% (inactive)
same,red/green cell ratio (normalised),[9],1.03 (inactive)
same,normalised cell number,[9]; [20],1.3
same,normalised cell number,[9]; [21],1.35
same,activity remaining,[16],112% (inactive)
same,z-score,[10]; [22],0.14 (inactive) and 0.301 (inactive) and -1.05 (inactive)
same,z-score,[10]; [23],1 and 0.247 and -0.762
same,remaining NAD,[11],10 nM (inactive)
same,luciferase signal,[14],60 AU (inactive)
same,z-score,[12],0.545 (inactive) and 0.9 (inactive) and 0.65 (inactive)
CNCC(=O)c1ccc(O)c(O)c1,nuclear beta-catenin stimulation,[1]; at 10 µM,-2.8% (inactive)
same,nuclear beta-catenin stimulation,"[1]; stimulation, at 2 µM",-1.5%
same,insulin secretion stimulation,[2],-0.7% (inactive)
same,viability decrease,[3],44.4% (inactive)
same,tube area decrease,[4],-23.7% (inactive)
same,GLP1 secretion stimulation,[5],-4.7% (inactive)
same,inhibition of viability,[6],20.7% (inactive)
same,viability decrease (inhibition),[7],24.3% (inactive)
same,viability decrease (inhibition),[8],19.2% (inactive)
same,red/green cell ratio (normalised),"[9]; counts scaled to control wells, 1 = unselective",1.24 (inactive)
same,normalised cell number,[9]; [20],1.18
same,normalised cell number,[9]; [21],1.47
same,fold change,[15]; stronger effect = lower value,0.925 (inactive) and 0.971 (inactive)
same,fold change,[15]; [24],0.648 and 0.466
same,cell count,[15]; [25],6760 and 7680
same,cell count,[15]; [26],7310 and 7920
same,z-score,[10]; [22],-0.0398 (inactive)
same,z-score,[10]; [23],-0.269
same,remaining NAD,[11],10 nM (inactive)
